From PubChem BioAssay (NCATS)
Unmarked numbers belong to inactive results. Inconclusive results are not listed. Where a call stands in place of a potency, no number is given. Calls of active or inactive are those of the source. Unless noted, calls come from the whole dose curve; as a rule, active = well fitted curve in the direction sought with a large enough effect; inconclusive = small, poorly fitted or top-dose-only effect, or another doubt; inactive = no such curve, though single readings can be large; an effect the other way counts as inactive or inconclusive.

Tests used:
[1] = biological target: Transient receptor potential cation channel subfamily V member 1 (Homo sapiens) (UniProt Q8NER1); experiment: HTS Assay for Compounds that Act as Enhancers of the Vanilloid Receptor 1 (AID 488979)
Summary of the method: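 Calcium influx kinetics via Fluo-8 (480/520 nm) in TRPV1-expressing cells, 2000/well cultured overnight at 35.5C. Compound-alone read 3 min (agonist phase), followed by EC20 capsaicin challenge for 2 min (enhancer phase).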

[2] = biological target: Thyrotropin receptor (Homo sapiens) (UniProt P16473); experiment: qHTS Assay for Antagonists of the Thyroid Stimulating Hormone Receptor (AID 488980); note: series mostly up to about 58 µM
Summary of the method: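 TSHR-transfected HEK293 cells (2000/well) in HEPES-buffered HBSS with 70 uM RO 20-1724 were stimulated with 4 nM TSH (EC80, final) in the presence of compound. cAMP was measured by HTRF competition after lysis and 30 min at RT.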

[3] = biological target: D(1A) dopamine receptor (Homo sapiens) (UniProt P21728); experiment: HTS Assay for Allosteric Agonists of the Human D1 Dopamine Receptor: Primary Screen for Potentiators (AID 488982)
Summary of the method: (§1)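 Calcium flux in an inducible, force-coupled HEK293 Trex D1 line (overnight at 30 C): agonist mode is the 180 s kinetic read after compound; potentiator mode is the following 180 s read after dopamine at EC20.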

[4] = Validation screen for small molecules that induce genotoxicity in human embryonic kidney (HEK293T) cells expressing luciferase-tagged ELG1 (AID 493106); note: potency is the fitted concentration of half-maximal effect
Summary of the method: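 Cells were dispensed at 2,000 per well, then 23 nL compound or DMSO was pinned in. After 16 hr at 37 °C and 5% CO2, ONE-Glo reagent was added. Luciferase activity was measured following 30 min at room temperature.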

[5] = biological target: Thyrotropin-releasing hormone receptor (Homo sapiens) (UniProt P34981); experiment: qHTS for Small Molecule Agonists and Allosteric Enhancers of Human TRH Receptor: Validation Screen for Agonists (AID 493127;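 active = calcium activation more than 3 SD above the typical response in the agonist read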;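 note: intracellular calcium rise by fluo-8 fluorescence before TRH EC20 addition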); conditions: TRH receptor agonist cell assay; at 2 µM; active compounds read high
Summary of the method: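 Compounds are added by online pintool to dye-loaded TRHR cells while fluorescence is recorded every second. A rise in calcium signal during the agonist read marks activation; a later 10 nM TRH addition (EC20) serves the separate enhancer mode.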

[6] = biological target: D(1A) dopamine receptor (Homo sapiens) (UniProt P21728); experiment: HTS Assay for Allosteric Agonists of the Human D1 Dopamine Receptor: Primary Screen for Agonists (AID 488981); note: potency is the fitted concentration of half-maximal effect
Summary of the method: as §1

[7] = biological target: D(1A) dopamine receptor (Homo sapiens) (UniProt P21728); experiment: HTS Assay for Allosteric Agonists of the Human D1 Dopamine Receptor: Primary Screen for Antagonists (AID 488983);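 note: calcium flux response to an EC80 dopamine challenge measured with no-wash dye; nearly all actives have a fitted effect of over 65% in size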
Summary of the method: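 Kinetic fluorescence at 1 cycle/sec tracked intracellular calcium in force-coupled, tetracycline-inducible HEK293 T-REx D1 cells. Loss of response to an EC80 dopamine dose, given 180 s after compound, marked antagonists.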

[8] = biological target: ATPase family AAA domain-containing protein 5 (Homo sapiens) (UniProt Q96QE3); experiment: Validation screen for small molecules that inhibit ELG1-dependent DNA repair in human embryonic kidney (HEK293T) cells expressing luciferase-tagged ELG1 (AID 493107); note: nearly all actives have a fitted effect of over 70% in size; note: potency is the fitted concentration of half-maximal effect
Summary of the method: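 Cells are dispensed in 1536-well format, then 5-fluorouridine and compound are pinned in. After a 16 hr incubation at 37 °C and 5% CO2, ONE-Glo is added and luciferase measured on a CCD imager.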

D(1A) dopamine receptor (Homo sapiens), sequence (P21728 whole entry, looked up): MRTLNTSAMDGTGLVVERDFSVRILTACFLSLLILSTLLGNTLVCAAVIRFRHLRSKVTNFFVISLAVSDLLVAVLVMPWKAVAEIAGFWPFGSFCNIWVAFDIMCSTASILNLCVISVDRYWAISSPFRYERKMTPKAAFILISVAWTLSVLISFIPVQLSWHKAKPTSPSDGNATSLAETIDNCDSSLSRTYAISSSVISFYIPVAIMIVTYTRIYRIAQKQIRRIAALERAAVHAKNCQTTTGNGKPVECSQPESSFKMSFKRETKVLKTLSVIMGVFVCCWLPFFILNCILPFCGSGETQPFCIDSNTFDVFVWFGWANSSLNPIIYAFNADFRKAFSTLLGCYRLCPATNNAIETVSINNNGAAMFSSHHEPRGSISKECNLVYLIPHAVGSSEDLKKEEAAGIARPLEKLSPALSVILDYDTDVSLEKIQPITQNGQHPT
Thyrotropin receptor (Homo sapiens), sequence (P16473 whole entry, looked up): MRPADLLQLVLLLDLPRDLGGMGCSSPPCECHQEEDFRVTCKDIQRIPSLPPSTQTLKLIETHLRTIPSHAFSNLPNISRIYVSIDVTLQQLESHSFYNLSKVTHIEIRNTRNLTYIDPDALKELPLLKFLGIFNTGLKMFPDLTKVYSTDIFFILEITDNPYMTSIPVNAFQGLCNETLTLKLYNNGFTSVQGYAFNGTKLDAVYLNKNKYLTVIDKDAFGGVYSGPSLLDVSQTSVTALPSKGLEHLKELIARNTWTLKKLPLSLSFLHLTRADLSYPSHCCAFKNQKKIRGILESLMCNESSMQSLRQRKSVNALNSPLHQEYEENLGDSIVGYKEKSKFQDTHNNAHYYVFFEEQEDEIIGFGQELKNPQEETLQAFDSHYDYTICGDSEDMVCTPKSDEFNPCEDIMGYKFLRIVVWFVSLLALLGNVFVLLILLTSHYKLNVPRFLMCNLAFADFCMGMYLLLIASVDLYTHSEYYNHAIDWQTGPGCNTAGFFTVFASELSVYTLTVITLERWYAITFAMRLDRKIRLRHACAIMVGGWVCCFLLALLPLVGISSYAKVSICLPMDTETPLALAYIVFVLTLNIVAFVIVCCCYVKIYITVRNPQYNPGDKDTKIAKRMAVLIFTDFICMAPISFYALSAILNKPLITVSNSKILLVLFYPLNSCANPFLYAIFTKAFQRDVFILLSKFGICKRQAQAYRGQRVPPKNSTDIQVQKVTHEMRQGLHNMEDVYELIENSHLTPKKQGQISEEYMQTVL
Thyrotropin-releasing hormone receptor (Homo sapiens), sequence (P34981 whole entry, looked up): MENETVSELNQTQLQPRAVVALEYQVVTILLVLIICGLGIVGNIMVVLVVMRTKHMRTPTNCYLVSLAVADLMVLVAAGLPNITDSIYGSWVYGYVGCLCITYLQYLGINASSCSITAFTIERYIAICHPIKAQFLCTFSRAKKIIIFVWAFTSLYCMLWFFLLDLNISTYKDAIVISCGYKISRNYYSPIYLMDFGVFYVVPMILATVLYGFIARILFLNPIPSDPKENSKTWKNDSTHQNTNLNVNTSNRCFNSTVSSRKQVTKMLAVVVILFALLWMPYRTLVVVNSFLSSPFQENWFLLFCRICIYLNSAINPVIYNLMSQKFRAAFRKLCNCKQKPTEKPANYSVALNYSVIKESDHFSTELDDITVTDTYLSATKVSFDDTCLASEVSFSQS
ATPase family AAA domain-containing protein 5 (Homo sapiens), sequence (Q96QE3 whole entry, looked up, the tested form may be a part): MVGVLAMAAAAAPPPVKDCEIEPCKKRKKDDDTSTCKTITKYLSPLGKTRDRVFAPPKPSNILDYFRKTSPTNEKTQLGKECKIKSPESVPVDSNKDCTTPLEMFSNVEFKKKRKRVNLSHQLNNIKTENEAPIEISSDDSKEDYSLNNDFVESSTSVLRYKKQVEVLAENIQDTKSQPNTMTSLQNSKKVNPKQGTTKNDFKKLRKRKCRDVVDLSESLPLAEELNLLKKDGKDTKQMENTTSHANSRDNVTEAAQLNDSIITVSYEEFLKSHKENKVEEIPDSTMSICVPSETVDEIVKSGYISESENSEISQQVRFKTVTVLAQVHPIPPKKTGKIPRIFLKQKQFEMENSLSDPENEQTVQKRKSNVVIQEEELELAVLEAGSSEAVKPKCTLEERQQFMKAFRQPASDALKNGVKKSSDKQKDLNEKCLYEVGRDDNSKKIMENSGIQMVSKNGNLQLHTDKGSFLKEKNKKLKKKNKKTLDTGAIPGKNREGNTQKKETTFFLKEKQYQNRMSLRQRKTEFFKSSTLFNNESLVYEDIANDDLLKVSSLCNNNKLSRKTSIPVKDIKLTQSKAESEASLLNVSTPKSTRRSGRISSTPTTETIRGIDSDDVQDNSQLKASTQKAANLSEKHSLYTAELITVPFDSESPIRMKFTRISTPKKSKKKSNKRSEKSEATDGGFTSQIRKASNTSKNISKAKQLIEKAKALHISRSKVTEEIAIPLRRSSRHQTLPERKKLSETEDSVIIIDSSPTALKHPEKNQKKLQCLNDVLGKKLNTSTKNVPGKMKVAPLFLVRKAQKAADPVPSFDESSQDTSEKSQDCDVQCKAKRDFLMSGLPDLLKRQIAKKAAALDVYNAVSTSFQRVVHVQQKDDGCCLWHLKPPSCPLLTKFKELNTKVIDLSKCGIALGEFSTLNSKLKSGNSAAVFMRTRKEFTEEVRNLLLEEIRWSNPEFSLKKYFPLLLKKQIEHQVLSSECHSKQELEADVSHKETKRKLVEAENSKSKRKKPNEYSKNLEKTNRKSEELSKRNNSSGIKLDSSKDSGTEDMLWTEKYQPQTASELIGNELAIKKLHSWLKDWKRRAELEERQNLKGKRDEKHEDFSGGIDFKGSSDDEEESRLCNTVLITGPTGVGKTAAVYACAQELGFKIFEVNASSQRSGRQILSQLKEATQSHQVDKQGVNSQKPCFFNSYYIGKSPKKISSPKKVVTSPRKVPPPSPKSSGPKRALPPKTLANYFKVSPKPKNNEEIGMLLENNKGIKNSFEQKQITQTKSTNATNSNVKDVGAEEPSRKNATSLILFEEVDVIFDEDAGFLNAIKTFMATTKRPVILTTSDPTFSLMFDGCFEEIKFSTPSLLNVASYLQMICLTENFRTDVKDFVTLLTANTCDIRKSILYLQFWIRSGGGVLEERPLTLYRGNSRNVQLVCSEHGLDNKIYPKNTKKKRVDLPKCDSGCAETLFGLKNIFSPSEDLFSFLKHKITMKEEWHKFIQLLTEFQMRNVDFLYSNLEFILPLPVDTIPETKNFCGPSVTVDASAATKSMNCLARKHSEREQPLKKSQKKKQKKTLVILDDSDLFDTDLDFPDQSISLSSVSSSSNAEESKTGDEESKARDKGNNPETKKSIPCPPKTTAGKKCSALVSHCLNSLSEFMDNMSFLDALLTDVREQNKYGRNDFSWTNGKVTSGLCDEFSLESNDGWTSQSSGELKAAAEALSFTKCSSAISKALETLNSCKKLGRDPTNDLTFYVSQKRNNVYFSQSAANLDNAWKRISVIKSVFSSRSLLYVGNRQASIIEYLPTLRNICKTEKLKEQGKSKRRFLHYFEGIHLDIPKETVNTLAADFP
Transient receptor potential cation channel subfamily V member 1 (Homo sapiens), sequence (Q8NER1 whole entry, looked up): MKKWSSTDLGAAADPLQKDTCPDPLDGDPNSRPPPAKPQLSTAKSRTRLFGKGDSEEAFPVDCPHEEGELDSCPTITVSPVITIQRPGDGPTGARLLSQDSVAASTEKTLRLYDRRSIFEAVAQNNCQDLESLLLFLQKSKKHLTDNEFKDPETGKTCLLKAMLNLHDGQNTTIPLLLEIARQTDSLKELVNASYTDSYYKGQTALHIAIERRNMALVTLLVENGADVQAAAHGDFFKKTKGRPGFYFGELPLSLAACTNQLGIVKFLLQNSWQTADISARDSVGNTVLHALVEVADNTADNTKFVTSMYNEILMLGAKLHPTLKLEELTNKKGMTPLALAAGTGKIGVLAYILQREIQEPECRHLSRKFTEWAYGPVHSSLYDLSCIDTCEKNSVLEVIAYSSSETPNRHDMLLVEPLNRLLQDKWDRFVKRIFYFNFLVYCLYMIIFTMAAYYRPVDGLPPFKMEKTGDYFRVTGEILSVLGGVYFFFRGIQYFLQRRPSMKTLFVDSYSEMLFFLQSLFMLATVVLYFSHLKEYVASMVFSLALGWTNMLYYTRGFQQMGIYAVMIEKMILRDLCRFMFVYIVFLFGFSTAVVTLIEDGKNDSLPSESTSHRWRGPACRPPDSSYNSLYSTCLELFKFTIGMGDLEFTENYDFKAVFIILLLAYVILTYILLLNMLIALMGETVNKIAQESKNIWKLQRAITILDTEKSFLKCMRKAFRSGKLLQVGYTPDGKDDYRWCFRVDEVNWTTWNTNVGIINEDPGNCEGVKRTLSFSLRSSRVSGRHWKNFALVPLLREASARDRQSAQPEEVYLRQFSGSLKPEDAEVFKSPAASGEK

With `COc1ccccc1N1CCN(CCN(C(=O)c2ccc(F)cc2)c2ccccn2)CC1` as the molecule, how does the outcome [1] read?
The outcome was “inactive”.

What about the outcome [2] of the same molecule?
Its outcome is “inactive”.

What about the Potency [3] of the same molecule?
Its Potency is “inactive”.

What about the Potency [4] of the same molecule?
Its Potency is “inactive”.

And the activation [5]?
Its activation is 0.312%.

What does the source list for `OCC1NCC(O)C(O)C1O` (stereo unspecified)?
outcome [1]: inactive; Potency [6]: inactive; Potency [3]: inactive; Potency [7]: inactive; Potency [4]: inactive; Potency [8]: inactive; activation [5]: 0.938%

Which results are given for `CC1C(=O)N(C)C(=O)c2nc[nH]c21` (stereo unspecified)?
outcome [1]: inactive; Potency [3]: inactive; Potency [7]: inactive; Potency [4]: inactive; activation [5]: 1.25%

Which outcome [1] does the source give for `CC(C)(CO)Cc1cc(C(C)(C)C)c(O)c(C(C)(C)C)c1` here?
The outcome was “inactive”.

What about the Potency [6] of the same molecule?
The Potency was 15.8 µM (active).

What about the Potency [7] of the same molecule?
The Potency was “inactive”.

What about the Potency [4] of the same molecule?
Its Potency is “inactive”.

And the Potency [8]?
Its Potency is “inactive”.

And the activation [5]?
The activation was -13.9%.

Which results are given for `NCCNS(=O)(=O)c1cccc2c(Cl)cccc12`?
outcome [2]: inactive; Potency [6]: inactive; Potency [3]: inactive; Potency [7]: inactive; Potency [4]: inactive; Potency [8]: inactive; activation [5]: 2.62%

With `NCC(O)(CS(=O)(=O)O)c1ccc(Cl)cc1` (stereo unspecified) as the molecule, how does the outcome [2] read?
The outcome was “inactive”.

What about the Potency [6] of the same molecule?
The Potency was “inactive”.

What about the Potency [3] of the same molecule?
The Potency was “inactive”.

What about the Potency [7] of the same molecule?
Its Potency is “inactive”.

And the Potency [4]?
Its Potency is “inactive”.

And the Potency [8]?
Its Potency is “inactive”.

What about the activation [5] of the same molecule?
Its activation is 0.25%.

For `CCC1(O)CC2CN(CCc3c([nH]c4ccccc34)[C@@](C(=O)OC)(c3cc4c(cc3OC)N(C=O)C3[C@]45CCN4CC=C[C@@](CC)([C@@H](OC(C)=O)[C@]3(O)C(=O)OC)[C@H]45)C2)C1` (stereo partly specified), which outcome [2] is on record?
The outcome was “inactive”.

And the Potency [6]?
The Potency was “inactive”.

What about the Potency [3] of the same molecule?
The Potency was “inactive”.

What about the Potency [7] of the same molecule?
Its Potency is “inactive”.

And the Potency [4]?
The Potency was 0.92 µM (active).

What about the activation [5] of the same molecule?
Its activation is 0.188%.

Which outcome [1] does the source give for `CC1CCN(CC[C@H]2CCCN2S(=O)(=O)c2cccc(O)c2)CC1` here?
Its outcome is “inactive”.

And the Potency [3]?
Its Potency is “inactive”.

What about the Potency [7] of the same molecule?
The Potency was “inactive”.

What about the Potency [4] of the same molecule?
The Potency was “inactive”.

And the Potency [8]?
The Potency was “inactive”.

What about the activation [5] of the same molecule?
The activation was 2.44%.

For `CC1CNCCN1S(=O)(=O)c1cccc2cnccc12` (stereo unspecified), which outcome [2] is on record?
Its outcome is “inactive”.

What about the Potency [6] of the same molecule?
Its Potency is “inactive”.

And the Potency [3]?
Its Potency is “inactive”.

What about the Potency [7] of the same molecule?
Its Potency is “inactive”.

And the Potency [4]?
Its Potency is “inactive”.

And the Potency [8]?
The Potency was 8.2 µM (active).

What about the activation [5] of the same molecule?
Its activation is 1.25%.

Which outcome [2] does the source give for `N#Cc1cc2nc(O)c(O)nc2cc1[N+](=O)[O-]` here?
Its outcome is “inactive”.

What about the Potency [6] of the same molecule?
Its Potency is “inactive”.

And the Potency [3]?
The Potency was “inactive”.

And the Potency [7]?
Its Potency is “inactive”.

What about the Potency [4] of the same molecule?
Its Potency is “inactive”.

What about the Potency [8] of the same molecule?
The Potency was “inactive”.

And the activation [5]?
Its activation is -2.94%.

With `Fc1ccc(CN(C2=NCCN2)c2c(Cl)cccc2Cl)cc1` as the molecule, how does the outcome [2] read?
The outcome was “inactive”.

And the Potency [6]?
The Potency was “inactive”.

And the Potency [3]?
Its Potency is “inactive”.

What about the Potency [7] of the same molecule?
Its Potency is “inactive”.

What about the Potency [4] of the same molecule?
The Potency was “inactive”.

What about the activation [5] of the same molecule?
The activation was 1.31%.

With `C/C(=C\c1ccc(C(=O)O)cc1)c1ccc2c(c1)C(C)(C)CCC2(C)C` as the molecule, how does the outcome [1] read?
The outcome was “inactive”.

And the Potency [3]?
Its Potency is “inactive”.

What about the Potency [7] of the same molecule?
Its Potency is “inactive”.

And the Potency [4]?
The Potency was “inactive”.

What about the Potency [8] of the same molecule?
The Potency was “inactive”.

And the activation [5]?
The activation was -6%.

Which outcome [1] does the source give for `CCCCC[C@H](CC(=O)NO)C(=O)N[C@H](C(=O)N1CCC[C@H]1CO)C(C)C` here?
Its outcome is “inactive”.

And the Potency [3]?
Its Potency is “inactive”.

And the Potency [7]?
The Potency was “inactive”.

And the Potency [4]?
The Potency was “inactive”.

And the activation [5]?
The activation was -2.88%.

What does the source list for `CCC1(O)CC2CN(CCc3c([nH]c4ccccc34)[C@@](C(=O)OC)(c3cc4c(cc3OC)N(C)C3[C@]45CCN4CC=C[C@@](CC)([C@@H](OC(C)=O)[C@]3(O)C(=O)OC)[C@H]45)C2)C1` (stereo partly specified)?
outcome [1]: inactive; Potency [6]: inactive; Potency [3]: inactive; Potency [7]: inactive; activation [5]: -0.125%

What does the source list for `O=C(O)C1=CCCNC1`?
outcome [1]: inactive; Potency [6]: inactive; Potency [7]: inactive; Potency [4]: inactive; Potency [8]: inactive; activation [5]: 0.875%
